Data published in PubChem BioAssay (NCI).
Compounds without any hit were thinned out: in the full panel of roughly 79,000, 15% have a hit. Activity calls are given as the source filed them. No stated cut-off is given here; in the data, active means growth inhibition above about 70%; inactive means the rest.

Assays:
[1] = NCI Yeast Anticancer Drug Screen. Data for the rad50 strain (AID 155);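 further: 0% = growth of vehicle-only cultures of the same strain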; details: S. cerevisiae rad50 strain growth inhibition; at 50.0 µM; hits give high values
Method in brief: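 Genetically altered yeast (DNA repair pathway); compound treatment; growth inhibition vs vehicle ctrl.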

[2] = NCI Yeast Anticancer Drug Screen. Data for the mec2-1 strain (AID 157); details: S. cerevisiae mec2-1 strain, at 50.0 µM, hits give high values
Method in brief: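 Strain: mec2-1 (DNA repair/cell cycle alteration). Compound exposure, then growth measured; inhibition expressed relative to vehicle.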

[3] = NCI Yeast Anticancer Drug Screen. Data for the sgs1 mgt1 strain (AID 161);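 further: 0% = growth of cultures given vehicle only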; details: S. cerevisiae sgs1 mgt1 strain, at 50.0 µM, hits give high values
Method in brief: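 Test agents were incubated with a DNA-repair-mutant yeast strain. Growth was then read and compared against vehicle-treated controls.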

[4] = NCI Yeast Anticancer Drug Screen. Data for the cln2 rad14 strain (AID 165);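 further: 0% = growth equal to vehicle treated cultures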; details: S. cerevisiae cln2 rad14 strain, at 50.0 µM, hits give high values
Method in brief: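 Compounds are applied to the cln2 rad14 yeast strain, and growth is then compared with that of vehicle-treated cultures to give inhibition.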

[5] = NCI Yeast Anticancer Drug Screen. Data for the bub3 strain (AID 167); details: S. cerevisiae bub3 mutant strain, at 50.0 µM, hits give high values
Method in brief: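 Yeast carrying a defined mutation is treated with each compound, and growth is compared with that of vehicle-exposed cells to give inhibition.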

[6] = NCI Yeast Anticancer Drug Screen. Data for the mlh1 rad18 strain (AID 175); details: S. cerevisiae mlh1 rad18 strain growth inhibition; at 50.0 µM; hits give high values
Method in brief: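 Read-out is yeast growth inhibition, calculated against vehicle-only controls. The compound was applied to a strain engineered with DNA damage repair alterations.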

Measured: growth inhibition

Oc1cccc(Cl)c1
inactive: [1] -3.15% | [2] -30.1% | [3] 4.75% | [4] 6.1% | [5] -2.45% | [6] 8.3%

COc1ccc(OC)c(CCc2cc(OC)ccc2OC)c1
inactive: [1] -7.85% | [2] -13.2% | [3] -9.95% | [4] -40.1% | [5] 13.2% | [6] -28%

Fc1cccc2cc3cccc[n+]3cc12
inactive: [1] 5.6% | [2] 6.65% | [3] 3.55% | [4] -36.3% | [5] 15.6% | [6] -1.8%

COc1ccccc1CCN
inactive: [1] -23.6% | [2] -5.9% | [3] -14.1% | [4] -14.3% | [5] -21.2% | [6] -29.3%

O=[N+]([O-])c1cccc([As](=O)(O)c2ccc(O)c([N+](=O)[O-])c2)c1
inactive: [1] 5.6% | [2] 10.2% | [3] 15.1% | [4] -4.3% | [5] 20.4% | [6] 4.65%

Nc1nnc(N)n1N
inactive: [1] 15.8% | [2] -21.2% | [3] -8.15% | [4] -20.3% | [5] 1.5% | [6] -1.65%

c1ccc(N=Nc2ccccc2)cc1
inactive: [1] -1.25% | [2] -7.5% | [3] -4.2% | [4] -9.55% | [5] -5.15% | [6] 24.6%

CC1CN=C(NCc2ccccc2)S1 (configuration not stated)
inactive: [1] -33.2% | [2] 16.6% | [3] -33.5% | [4] 21.9% | [5] -1.05% | [6] -6.6%

CC(=O)NC1C([Se][As](C)C)OC(COC(C)=O)C(OC(C)=O)C1OC(C)=O (configuration not stated)
inactive: [1] -15.2% | [2] -20.4% | [3] 23.6% | [4] -7.3% | [5] -2.95% | [6] -6.5%

C[N+](C)=C(Cl)Cl
inactive: [1] 1.75% | [2] -30.1% | [3] -8.1% | [4] 4.15% | [5] -7.85% | [6] -12.9%

COc1ccc2c(c[n+](C)c3c4cc5c(cc4ccc23)OCO5)c1OC
inactive: [1] 0.2% | [2] -6.25% | [3] 5.6% | [4] 14% | [5] -6.5% | [6] 0.6%

CCCOC(=O)CCl
inactive: [1] 15.4% | [2] 15.2% | [3] 30.1% | [4] 5.25% | [5] 5.15% | [6] 20.3%

O=C(NCC(O)CO)c1ccc(N(CCCl)CCCl)c([N+](=O)[O-])c1[N+](=O)[O-] (configuration not stated)
inactive: [1] 17.1% | [2] 4.7% | [3] 16.3% | [4] 8.1% | [5] 12.7% | [6] 17.1%

CC(C)N(C(C)C)P(OCCC#N)OC1CC(n2cnc3c(=O)[nH]cnc32)OC1COC(=O)NCCCCCCNC(=O)OC(C)(C)c1ccc(-c2ccccc2)cc1 (configuration not stated)
inactive: [1] -11.2% | [2] -26.4% | [3] -27% | [4] 10% | [5] 12.8% | [6] -18.4%

[C-]#[O+].[C-]#[O+].[C-]#[O+].[C-]#[O+].[Cr].c1ccc(P(CCP(CCP(c2ccccc2)c2ccccc2)c2ccccc2)CCP(c2ccccc2)c2ccccc2)cc1 (configuration not stated)
inactive: [1] 20.7% | [2] 23.2% | [3] 29.2% | [4] 16.8% | [5] 21.4% | [6] 31.6%

O=C1CC2(CCNCC2)C(=O)N1N1CCCCC1
inactive: [1] -2.5% | [2] 12% | [3] 5.9% | [4] 7.15% | [5] 1.45% | [6] 5.4%

NC(CP(=O)(O)O)C(=O)O (configuration not stated)
inactive: [1] 0.4% | [2] 5.7% | [3] -31.1% | [4] -55.2% | [5] -32.4% | [6] -37.6%

CC1(C)C(=O)/C(=N\O)C[C@@]2(C)C1=CC[C@@H]1[C@@H]2CC[C@]2(C)C(=O)/C(=N/O)C[C@@H]12
inactive: [1] 1.55% | [2] -5.25% | [3] -0.05% | [4] -45.1% | [5] -1% | [6] -12.1%

C=CCCCCCCCCC(=O)Nc1ccc(Cl)cc1C(=O)c1ccccc1
inactive: [1] -2.3% | [2] 0% | [3] 4.3% | [4] 28.2% | [5] -7.95% | [6] 13.8%

CO[C@H]1C[C@H](O[C@H]2CC[C@]3(C=O)[C@H]4CC[C@]5(C)[C@@H](C6=CC(=O)OC6)CC[C@]5(O)[C@@H]4CC[C@]3(O)C2)O[C@H](C)[C@H]1O
inactive: [1] 33.4% | [2] -11.3% | [3] 8.6% | [4] 0.55% | [5] -6.45% | [6] 32.3%

CN(C)C(=S)Oc1ccc(Cl)cc1S(=O)(=O)F
inactive: [1] 53.6% | [2] 14.2% | [3] 32.4% | [4] 20.4% | [5] -6.7% | [6] 9.6%

[Au].[NH-]CC[NH-].[NH-]CC[NH-]
inactive: [1] 9.45% | [2] -5.5% | [3] -17.4% | [4] -7.05% | [5] -0.55% | [6] -12.5%

C=C1C(=O)OC2CC3(C)OC3C3OC3C3=CC(OC3=O)C12 (configuration not stated)
inactive: [1] 18.9% | [2] 34.7% | [3] 57.1% | [4] 29.6% | [5] 41.4% | [6] 38.1%

NS(=O)(=O)c1cc(N(CCCl)CCCl)c([N+](=O)[O-])cc1[N+](=O)[O-]
inactive: [1] -72.8% | [2] -36.8% | [3] -12.5% | [4] 2.1% | [5] -16.1% | [6] -34.5%

O=C(OC12CCN(CC1)CC2)c1ccccc1
inactive: [1] -7.55% | [2] 8.6% | [3] 4.25% | [4] -50.2% | [5] 8.15% | [6] 0.5%

Nc1cccc2ccccc12
inactive: [1] 17.1% | [2] -9.95% | [3] 6.65% | [4] -28.9% | [5] 19.2% | [6] 4.4%

C=CCn1nnnc1N
inactive: [1] -4.3% | [2] -16.8% | [3] -5.55% | [4] -37.9% | [5] 3.1% | [6] -6.2%

CCCCOCCOP(=O)(OCCOCCCC)OCCOCCCC
inactive: [1] 7.85% | [2] -15.2% | [3] 2% | [4] -14.8% | [5] -39% | [6] -28.4%

Cc1nc2ccccc2c(=O)n1-c1ccccc1Cl
inactive: [1] 7.15% | [2] -4.65% | [3] -6.75% | [4] 12.9% | [5] 15.9% | [6] 9.8%

Cc1ccc(S(=O)(=O)OCCN2CC2)cc1
inactive: [1] -12% | [2] -12.2% | [3] -13.6% | [4] -23.2% | [5] -17.4% | [6] -12.7%

CCC1(C/C=C/Cl)C(=O)NC(=O)NC1=O
inactive: [1] 7.65% | [2] -3.5% | [3] -29.5% | [4] -38.5% | [5] 6.45% | [6] -29.1%

COc1ccc(CCl)cc1CCl
inactive: [1] -24.2% | [2] -62.8% | [3] -7.25% | [4] 5.85% | [5] -26.4% | [6] -43.7%

CC(CO)([N+](=O)[O-])[N+](=O)[O-]
inactive: [1] 7.45% | [2] 4.75% | [3] -0.05% | [4] -0.1% | [5] 4.8% | [6] 7.35%

COc1ccc2c(c1)C1(C=N2)CCN(C(C)=O)CC1
inactive: [1] 3.25% | [2] -17.1% | [3] -16.4% | [4] 17.1% | [5] -9.75% | [6] -24.8%

O=P(O)(O)CCP(=O)(O)O
inactive: [1] -14.5% | [2] 17.9% | [3] -13.4% | [4] 21.8% | [5] -13.7% | [6] -13.7%

Oc1ccc(Nc2ncnc3nc[nH]c23)cc1CN(CCCl)CCCl
inactive: [1] -5.85% | [2] -5.8% | [3] 3.95% | [4] -45.4% | [5] -15.5% | [6] 3.65%

O=C1OC(c2ccccc2)(c2ccccc2)C(=O)OC1(c1ccccc1)c1ccccc1
inactive: [1] 16.7% | [2] -14% | [3] 7.7% | [4] 0.4% | [5] 10.4% | [6] 19.2%
